SW480 rereplic – DNA re-replication induction in SW480 cells. SW480 DNA re-replication, Hoechst DNA content imaging, 48 h. Potency, µM (highest dose often 46.1 µM), for the others: top-dose re-replication activation, most hits filed as activators. 340,000 compounds, 1.8% hits. AID 624297; note: % of control where 0% means no effect; nearly all actives have a fitted effect of over 55% in size
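Image-based DNA-content assay: after two days of treatment, nuclei were labelled with the DNA dye Hoechst and imaged, and hits were compounds raising the count of nuclei showing high fluorescence intensity.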
KB-V1 MDR tox – KB-V1 MDR subline cytotoxicity. KB-V1 MDR cells viability, CellTiter-Glo, 72 h. Potency, µM (series often up to 46.1 µM), most hits filed as cytotoxic. 400,000 compounds, 3.4% hits. AID 1347076; note: % is set by controls: 0 for no effect and ±100 for the full control effect; nearly all actives have a fitted effect of over 60% in size
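Following 72 h at 37 degrees C with compound, KB-V1 cell viability was read by CellTiter-Glo luminescence, medium being phenol-red-free DMEM plus 10% FBS; concentration-response parameters came from normalized, curve-fitted qHTS data.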
ELG1 DNA repair – inhibitors of ELG1-dependent DNA repair in HEK293T cells; HEK293T ELG1-luciferase reporter, luminescence, 16 h; DNA damage induced by 5-fluorouridine; Potency, µM (titrated, usually from 46.1 µM), for the others: at the highest dose activity change, negative = inhibition, hits mostly inhibitors; 330,000 compounds, 2.3% hits; AID 504467; note: % is set by controls: 0 for no effect and ±100 for the full control effect; nearly all actives have a fitted effect of over 55% in size
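Overnight (16 hr) co-exposure of 2,000 cells/well to 5-fluorouridine and compound at 37 °C preceded detection. Luciferase was quantified via ONE-Glo luminescence; loss of signal denotes inhibition.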
MCF10A rereplic – induces DNA re-replication in MCF 10a normal breast cells. MCF 10A DNA re-replication, Hoechst nuclear intensity, 48 h. Potency, µM (top dose mostly 46.1 µM), without a hit: at the top dose activity, positive = re-replication, usual class: activators. 350,000 compounds, 2.9% hits. AID 624296; note: % of control where 0% means no effect; nearly all actives have a fitted effect of over 50% in size
KB-3-1 cytotox – kills parental KB-3-1 adenocarcinoma cells; KB-3-1 viability, CellTiter-Glo ATP luminescence, 72 h; Potency, µM (series often up to 46.1 µM), most hits filed as cytotoxic; 400,000 compounds, 1.4% hits; note: % is set by controls: 0 for no effect and ±100 for the full control effect; nearly all actives have a fitted effect of over 60% in size
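Cytotoxicity in the drug-sensitive parental line KB-3-1 was scored as loss of CellTiter-Glo luminescence following 72 h incubation with compound. Values come from curve fitting of normalized concentration-response data.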
The depositor's hits bear a star. The list is not random: actives were taken first. Their share in the collection is about 8.1%. Calls come from the whole dose curve; as a rule, active = well fitted curve in the direction sought with a large enough effect; inconclusive = small, poorly fitted or top-dose-only effect, or another doubt; inactive = no such curve, though single readings can be large; an effect the other way counts as inactive or inconclusive. Potency is the fitted concentration of half-maximal effect.

Cc1ccc(-n2ncc(C(=O)NCCN3CCc4ccccc4C3)c2C2CCN(C(=O)OC(C)(C)C)CC2)c(C)c1 was read as KB-V1 MDR tox inactive and KB-3-1 cytotox inactive.
`O=c1cc(-c2ccccc2)[nH]c2ccccc12` gave SW480 rereplic inconclusive, KB-V1 MDR tox inconclusive, ELG1 DNA repair inconclusive, MCF10A rereplic 1.3µM* and KB-3-1 cytotox 0.65µM*.
For Cc1ccc2c(CC(=O)Nc3c(C(=O)c4ccc(C)c(F)c4)oc4ccccc34)coc2c1 the results were KB-V1 MDR tox inconclusive and KB-3-1 cytotox inactive.
`O=S(=O)(c1ccc2ccccc2c1)N1CCN(C(=S)Nc2ccc(F)cc2)CC1` gave KB-V1 MDR tox inconclusive, ELG1 DNA repair 18µM*, MCF10A rereplic 4% and KB-3-1 cytotox inconclusive.
Screening COc1ccc(CNC(=O)C2CCC(CNS(=O)(=O)c3ccccc3)CC2)cc1 (stereo not given) returned SW480 rereplic 1%, KB-V1 MDR tox inconclusive, ELG1 DNA repair inconclusive, MCF10A rereplic 1% and KB-3-1 cytotox inactive.
`CCOC(=O)N1CCN(C(=O)C[C@@H]2C[C@@]3(C(=O)OC)CC(C)(C)CC=C3N(Cc3cccc4ccccc34)C2=O)CC1` gave KB-V1 MDR tox 18µM* and KB-3-1 cytotox inactive.
Oc1ccc2ccccc2c1/C=C/c1ccc2c(Br)cc(Br)c(O)c2n1 was read as SW480 rereplic 18µM*, KB-V1 MDR tox 4.1µM*, MCF10A rereplic 8.2µM* and KB-3-1 cytotox inconclusive.
COc1ccc(/C=C/c2ccc(=O)n(Cc3ccccc3)n2)cc1 was read as SW480 rereplic -4%, KB-V1 MDR tox inconclusive, ELG1 DNA repair inconclusive, MCF10A rereplic 21µM* and KB-3-1 cytotox inactive.
C[N+]1(CC(=O)c2ccc(Cl)cc2)CCOCC1 was read as KB-V1 MDR tox inactive and KB-3-1 cytotox inactive.
Screening COc1cc(F)c(C2=CC(=O)C[C@H](c3ccc4c(c3)OCO4)C2)cc1F returned SW480 rereplic -4%, KB-V1 MDR tox inactive, ELG1 DNA repair 16µM*, MCF10A rereplic -5% and KB-3-1 cytotox inactive.
Screening CCC(Oc1ccccc1)C(=O)OCC(=O)Nc1sccc1C(N)=O (stereo not given) returned SW480 rereplic inconclusive, KB-V1 MDR tox inactive, ELG1 DNA repair -11%, MCF10A rereplic 6% and KB-3-1 cytotox inactive.
CCOC(=O)C1CCN(C(=O)c2ccc3c(c2)NC(=O)/C(=C/c2ccccc2)S3)CC1 was read as SW480 rereplic -10%, KB-V1 MDR tox inactive, ELG1 DNA repair -11%, MCF10A rereplic inconclusive and KB-3-1 cytotox inactive.
For CCOc1ccccc1N1CCN(C(=O)CSc2ccc3c(c2)OCCO3)CC1 the results were SW480 rereplic -9%, KB-V1 MDR tox 12µM*, ELG1 DNA repair -16%, MCF10A rereplic 22% and KB-3-1 cytotox inactive.
C=CCn1c(SCc2nc3ccccc3[nH]2)nnc1-c1ccccn1 was read as SW480 rereplic 7%, KB-V1 MDR tox inactive, ELG1 DNA repair -22%, MCF10A rereplic 4% and KB-3-1 cytotox inactive.
`Cc1nc(C(=O)Nc2ccccc2Cl)cc2c1[nH]c1ccccc12` gave SW480 rereplic inconclusive, KB-V1 MDR tox 2.9µM*, ELG1 DNA repair 20%, MCF10A rereplic -1% and KB-3-1 cytotox 7.3µM*.
For O=C(O)C(CCc1ccccc1)N1CCOCC1 (stereo not given) the results were KB-V1 MDR tox inconclusive and KB-3-1 cytotox inactive.
Screening COc1ccc2[nH]c(-c3ccc(C)cc3)cc(=O)c2c1 returned SW480 rereplic inconclusive, KB-V1 MDR tox inconclusive, ELG1 DNA repair inconclusive, MCF10A rereplic inconclusive and KB-3-1 cytotox 9.2µM*.
CN(C)S(=O)(=O)c1ccc(C(=O)NCCN2C(=O)S/C(=C\c3cccnc3)C2=O)cc1 was read as SW480 rereplic -8%, KB-V1 MDR tox inactive, ELG1 DNA repair 0%, MCF10A rereplic -6% and KB-3-1 cytotox inactive.
`COc1ccc(-c2nc(NC(=O)C3CCN(c4nc5ccccc5o4)CC3)sc2C)cc1` gave SW480 rereplic inconclusive, KB-V1 MDR tox inactive, ELG1 DNA repair 12µM*, MCF10A rereplic 20% and KB-3-1 cytotox 26µM*.
Clc1ccc(COn2nnc3ccccc32)c(Cl)c1 was read as SW480 rereplic 5%, KB-V1 MDR tox inactive, MCF10A rereplic 23µM* and KB-3-1 cytotox inactive.
`Cc1cccc(-c2nc(Nc3ccc(N4CCOCC4)cc3)c3ccccc3n2)c1` gave SW480 rereplic -1%, KB-V1 MDR tox inconclusive, ELG1 DNA repair 23µM*, MCF10A rereplic 21µM* and KB-3-1 cytotox inactive.
O=c1c(-c2ccccc2)c1-c1ccccc1 was read as SW480 rereplic 6µM* and MCF10A rereplic inconclusive.
`CC(=O)N1CCN(C(C(=O)Nc2c(C)cccc2C)c2cccc(F)c2)CC1` (stereo not given) gave KB-V1 MDR tox inactive and KB-3-1 cytotox inactive.
Cc1cc(=O)[nH]c2ccc(Cl)cc12 was read as SW480 rereplic -3%, KB-V1 MDR tox inconclusive, ELG1 DNA repair inconclusive, MCF10A rereplic 0% and KB-3-1 cytotox 2.3µM*.
CCN1C=C(Cc2ccccc2C)C2=C(C1)C(c1ccccc1C)C(C#N)=C(N)O2 (stereo not given) was read as SW480 rereplic inconclusive, KB-V1 MDR tox 21µM*, ELG1 DNA repair inconclusive, MCF10A rereplic inconclusive and KB-3-1 cytotox inconclusive.
`COc1ccccc1N(C)S(=O)(=O)c1ccc(C(=O)N(C)Cc2ccc(Cl)s2)cc1` gave SW480 rereplic 3%, ELG1 DNA repair inconclusive and MCF10A rereplic 26µM*.
`CCOc1ccccc1C(=O)N/N=C/c1coc2ccc(Cl)cc2c1=O` gave SW480 rereplic 15µM*, KB-V1 MDR tox inactive, ELG1 DNA repair 8%, MCF10A rereplic 15µM* and KB-3-1 cytotox inconclusive.
O=C(O)C(=Cc1cccc([N+](=O)[O-])c1)c1ccc(Cl)cc1 was read as SW480 rereplic 0%, KB-V1 MDR tox inactive, MCF10A rereplic 1% and KB-3-1 cytotox inactive.
O=C(/C=C/c1ccccc1[N+](=O)[O-])N1CCN(c2ccc(F)cc2)CC1 was read as SW480 rereplic 6%, KB-V1 MDR tox inactive, ELG1 DNA repair 17%, MCF10A rereplic 2% and KB-3-1 cytotox inactive.
`C/C(=N\NC(=O)CNc1cccc(Cl)c1C)c1cccs1` gave SW480 rereplic 18µM*, KB-V1 MDR tox inactive, ELG1 DNA repair 29%, MCF10A rereplic 20% and KB-3-1 cytotox inactive.

Compound activity (PubChem)
